Assay results taken from PubChem BioAssay (Tox21).
A number with no mark means an inactive call. Results filed as inconclusive are left out. Where a call stands in place of a potency, no number is given. Activity calls are given as the source filed them. Unless noted, calls come from the whole dose curve.

Columns and labels:
[1] = Nuclear factor erythroid 2-related factor 2/antioxidant responsive element (Nrf2/ARE) small molecule agonists: qHTS cell viability counter screen in human keratinocytes (AID 1919968; active = well fitted curve in the direction sought with a large enough effect in the repeat runs; an effect the other way counts as inactive or inconclusive; note: nearly all actives have a fitted effect of over 55% in size; note: potency is the fitted concentration of half-maximal effect)
In short: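 In human HaCaT keratinocytes stably expressing an ARE-driven luciferase, compound exposure lasted 23 h at 37 C under 5% CO2. Viable cells are quantified with a protease-based fluorogenic reagent (CellTiter-Fluor) read 1 h after addition.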

[2] = target: Gonadotropin-releasing hormone receptor (Homo sapiens) (UniProt P30968); assay: Human gonadotropin-releasing hormone receptor (GnRHR) small molecule agonists, calcium flux assay in GnRHR-HEK293 cells (AID 1920063); note: nearly all actives have a fitted effect of over 35% in size
In short: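 Intracellular calcium rise is the read-out: engineered human GnRHR HEK293 cells, dye-loaded, are exposed to DMSO-dissolved compounds and fluorescence at Ex/Em 480/540 is tracked for 3 min.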

[3] = target: KiSS-1 receptor (Homo sapiens) (UniProt Q969F8); assay: Human kisspeptin (KISS1R) small molecule agonists, calcium flux assay in KISS1R-HEK293 cells (AID 1920064; active = well fitted curve in the direction sought with a large enough effect in the repeat runs; an effect the other way counts as inactive or inconclusive)
In short: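 Concentration-response testing used 15 concentrations in triplicate on human KISS1R-expressing HEK293 cells. Calcium-dependent fluorescence (Ex/Em 480/540) was followed kinetically for 3 min after compound transfer.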

[4] = G protein-coupled receptor (GPCR) small molecule agonists, calcium flux assay: HEK293 wild type cell line counter screen (AID 1920065)
In short: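 Fluorescence intensity signals activation. After overnight (18 h) culture and a 1 h calcium dye load at 37 C, compounds are added by pin tool and the plate read at 480/540 nm for 3 min in 1 s steps.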

[5] = p53 small molecule agonists, cell-based qHTS assay with rat liver microsomes: qHTS cell viability counter screen (AID 1963580); note: nearly all actives have a fitted effect of over 45% in size; note: potency is the fitted concentration of half-maximal effect
In short: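 Rat liver microsome (0.5 mg/mL final) and NADPH (0.5 mg/mL final) co-incubation with compounds for 16 h at 37 C on HCT-116 p53RE-bla cells; cytotoxicity taken from intracellular ATP luminescence.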

[6] = target: 5-hydroxytryptamine receptor 2A (Homo sapiens) (UniProt P28223); assay: 5-hydroxytryptamine receptor 2A (HTR2A) small molecule antagonists, cell-based qHTS assay (AID 1963586); note: nearly all actives have a fitted effect of over 45% in size
In short: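 CHO cells stably expressing human HTR2A were plated for 18 h at 37 C, then loaded with calcium dye for 1 h. Compounds were preincubated 5 min at room temperature before DOI (4 nM solution) was added. Kinetic fluorescence was read for 3 min.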

[7] = target: 5-hydroxytryptamine receptor 2A (Homo sapiens) (UniProt P28223); assay: 5-hydroxytryptamine receptor 2A (HTR2A) small molecule agonists, cell-based qHTS assay (AID 1963587); note: nearly all actives have a fitted effect of over 30% in size; note: potency is the fitted concentration of half-maximal effect
In short: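 Kinetic calcium-flux fluorescence (2 min, 1 sec intervals) after compound addition in agonist mode. HTR2A-CHO cells were cultured 18 h, then dye-loaded 1 h at 37 C.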

[8] = target: Muscarinic acetylcholine receptor M1 (Homo sapiens) (UniProt P11229); assay: Cholinergic receptor muscarinic 1 (CHRM1) small molecule antagonists, cell-based qHTS assay (AID 1963588); note: nearly all actives have a fitted effect of over 40% in size
In short: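 Compounds were tested at 15 concentrations in three independent runs. Dye-loaded CHRM1-CHO cells were exposed 5 min at room temperature before stimulation by acetylcholine added at 50nM. Intracellular calcium was read kinetically on FDSS for 3 min.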

[9] = target: Muscarinic acetylcholine receptor M1 (Homo sapiens) (UniProt P11229); assay: Cholinergic receptor muscarinic 1 (CHRM1) small molecule agonists, cell-based qHTS assay (AID 1963589); note: nearly all actives have a fitted effect of over 35% in size
In short: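 Fluorescent calcium dye reports M1 activation in stably transfected CHO cells. Compounds, 15 concentrations, added after 1 h dye loading at 37 C; kinetic reading at 1 sec intervals.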

[10] = cAMP Responsive Elements (CRE) small molecule agonists, cell-based qHTS assay (AID 1963590)
In short: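 Compound exposure lasted 3 h at 37 C/5% CO2 in CRE-bla HEK 293T cells grown in assay medium with 10% dialyzed FBS and 25 mM HEPES. Reporter signal came from LiveBLAzer B/G FRET substrate, 2 h, room temperature.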

[11] = cAMP Responsive Elements (CRE) small molecule antagonists, cell-based qHTS assay (AID 1963591; active = well fitted inhibition curve with a large enough effect in the signal ratio in the repeat runs, not every such curve was filed as active; the % refers to the signal ratio)
In short: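 Stimulation used NKH477 at a final 0.25 uM for 3 h in compound-treated CRE-bla HEK293T cells, seeded 18 h beforehand. Reporter activity was measured with LiveBLAzer B/G FRET substrate after 2 h at room temperature.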

[12] = target: Beta-2 adrenergic receptor (Homo sapiens) (UniProt P07550); assay: Adrenergic beta2 receptor (ADRB2) small molecule antagonists, cell-based qHTS assay (AID 1963592); note: series mostly up to about 92 µM; nearly all actives have a fitted effect of over 50% in size
In short: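 Assay format: CHO-ADRB2 cells, 18-20hr seeding at 37C/5% CO2, then compound plus 1nM isoproterenol agonist mix for 0.5hr RT. Homogeneous time-resolved fluorescence cAMP detection after 1hr, expressed as 665/615 nm ratio.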

[13] = target: D(2) dopamine receptor (Homo sapiens) (UniProt P14416); assay: Dopamine D2 receptor (DRD2) small molecule agonists, cell-based qHTS assay (AID 1963594); note: nearly all actives have a fitted effect of over 35% in size
In short: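 cAMP accumulation in DRD2-HEK293 cells measured by HTRF after 1 h detection; compounds added 10 min before NKH477 (200nM […]) forskolin-analogue stimulation, 30 min at room temperature, with Ro20-1724 present at 0.1 mM final.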

[14] = target: D(2) dopamine receptor (Homo sapiens) (UniProt P14416); assay: Dopamine D2 receptor (DRD2) small molecule antagonists, cell-based qHTS assay (AID 1963595; active = well fitted inhibition curve with a large enough effect in the signal ratio in the repeat runs, with a control signal flat; the % refers to the signal ratio)
In short: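 In this cell-based antagonist screen, compounds act for 10 min at room temperature before a 30 min challenge with 12 nM quinpirole and 200 nM NKH477. cAMP is quantified by HTRF competition in DRD2-HEK293 cells containing 0.1 mM Ro20-1724.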

[15] = p53 small molecule agonists, cell-based qHTS assay with human liver microsomes: qHTS cell viability counter screen (AID 1963579); note: nearly all actives have a fitted effect of over 45% in size
In short: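 p53RE-bla cells (4,000/well) were pre-incubated 5 h at 37 C, then given compounds in DMSO plus human liver microsomes (0.5 mg/mL final) and NADPH (0.5 mg/mL final) for 16 h at 37 C. Viability was read by CellTiter-Glo luminescence.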

[16] = p53 small molecule agonists, cell-based qHTS assay: qHTS cell viability counter screen (AID 1963581); note: nearly all actives have a fitted effect of over 45% in size
In short: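 Luminescence from CellTiter-Glo, reflecting ATP content, serves as the cytotoxicity measure; it is taken after the 2 h reporter substrate step in HCT-116 p53RE-bla cells dosed for 16 h at 37 C.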

[17] = target: Beta-2 adrenergic receptor (Homo sapiens) (UniProt P07550); assay: Adrenergic beta2 receptor (ADRB2) small molecule agonists, cell-based qHTS assay (AID 1963593);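 note: CHO cells stably overexpressing human ADRB2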
In short: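 CHO cells stably over-expressing ADRB2 were plated overnight at 37C, then dosed with compounds plus a stimulation mix containing 100uM IBMX and 25uM Ro-20-1724 for 0.5hr at room temperature. cAMP was measured by HTRF competition, 1hr.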

[18] = p53 small molecule agonists, cell-based qHTS assay (AID 1963582; active = well fitted activation curve with a large enough effect in the signal ratio in the repeat runs, not every such curve was filed as active; the % refers to the signal ratio)
In short: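 After plating, p53RE-bla cells sat 5 h in the incubator; compounds or DMSO vehicle were pinned in; a 16 h incubation at 37 C followed; FRET substrate was added and, 2 h later at RT, fluorescence was measured.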

[19] = p53 small molecule agonists, cell-based qHTS assay with human liver microsomes (AID 1963577)
In short: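 p53RE-bla reporter cells were pre-incubated 5 h at 37 C, then treated with compounds plus human liver microsomes (0.5 mg/mL final) and NADPH (0.5 mg/mL final) for 16 h at 37 C. Beta-lactamase activity was read by LiveBLAzer fluorescence after 2 h at room temperature.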

[20] = p53 small molecule agonists, cell-based qHTS assay with rat liver microsomes (AID 1963578)
In short: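 p53RE-bla cells were exposed to compounds together with rat liver microsomes (0.5 mg/mL final) and NADPH (0.5 mg/mL final) for 16 h at 37 C, then read by LiveBLAzer beta-lactamase fluorescence after 2 h at room temperature.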

D(2) dopamine receptor (Homo sapiens), sequence (P14416 whole entry, looked up): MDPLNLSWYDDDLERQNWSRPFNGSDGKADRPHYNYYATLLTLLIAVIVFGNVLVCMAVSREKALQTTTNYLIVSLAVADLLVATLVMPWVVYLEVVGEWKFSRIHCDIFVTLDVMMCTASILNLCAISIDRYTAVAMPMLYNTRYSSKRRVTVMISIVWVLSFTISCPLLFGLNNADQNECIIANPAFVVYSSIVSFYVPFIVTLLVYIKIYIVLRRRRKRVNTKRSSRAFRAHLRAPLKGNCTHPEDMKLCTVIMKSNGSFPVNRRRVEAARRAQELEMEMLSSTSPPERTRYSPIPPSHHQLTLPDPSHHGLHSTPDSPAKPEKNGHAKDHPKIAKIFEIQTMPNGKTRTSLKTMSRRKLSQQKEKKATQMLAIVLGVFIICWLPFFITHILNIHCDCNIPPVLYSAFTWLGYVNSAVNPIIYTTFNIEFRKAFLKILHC
Beta-2 adrenergic receptor (Homo sapiens), sequence (P07550 whole entry, looked up): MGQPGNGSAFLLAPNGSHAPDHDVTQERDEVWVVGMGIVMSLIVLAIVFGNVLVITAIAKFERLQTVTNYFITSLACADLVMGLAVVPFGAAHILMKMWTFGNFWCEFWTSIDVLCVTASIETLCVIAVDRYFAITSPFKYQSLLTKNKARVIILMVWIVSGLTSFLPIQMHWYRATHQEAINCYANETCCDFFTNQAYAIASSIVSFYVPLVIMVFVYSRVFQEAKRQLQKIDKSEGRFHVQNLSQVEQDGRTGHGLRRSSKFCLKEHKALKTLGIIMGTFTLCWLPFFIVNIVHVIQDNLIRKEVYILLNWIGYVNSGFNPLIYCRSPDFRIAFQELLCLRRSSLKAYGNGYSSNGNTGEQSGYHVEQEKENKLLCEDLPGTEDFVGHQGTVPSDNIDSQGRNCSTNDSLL
Gonadotropin-releasing hormone receptor (Homo sapiens), sequence (P30968 whole entry, looked up): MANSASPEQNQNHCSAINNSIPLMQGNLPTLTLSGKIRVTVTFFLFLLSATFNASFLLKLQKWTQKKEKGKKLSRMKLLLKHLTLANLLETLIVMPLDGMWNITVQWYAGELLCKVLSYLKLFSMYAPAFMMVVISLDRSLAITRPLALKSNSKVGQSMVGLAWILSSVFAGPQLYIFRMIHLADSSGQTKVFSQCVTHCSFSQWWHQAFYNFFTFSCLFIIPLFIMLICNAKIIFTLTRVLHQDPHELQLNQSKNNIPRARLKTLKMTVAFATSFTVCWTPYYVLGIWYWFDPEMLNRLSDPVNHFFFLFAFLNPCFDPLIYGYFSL
KiSS-1 receptor (Homo sapiens), sequence (Q969F8 whole entry, looked up): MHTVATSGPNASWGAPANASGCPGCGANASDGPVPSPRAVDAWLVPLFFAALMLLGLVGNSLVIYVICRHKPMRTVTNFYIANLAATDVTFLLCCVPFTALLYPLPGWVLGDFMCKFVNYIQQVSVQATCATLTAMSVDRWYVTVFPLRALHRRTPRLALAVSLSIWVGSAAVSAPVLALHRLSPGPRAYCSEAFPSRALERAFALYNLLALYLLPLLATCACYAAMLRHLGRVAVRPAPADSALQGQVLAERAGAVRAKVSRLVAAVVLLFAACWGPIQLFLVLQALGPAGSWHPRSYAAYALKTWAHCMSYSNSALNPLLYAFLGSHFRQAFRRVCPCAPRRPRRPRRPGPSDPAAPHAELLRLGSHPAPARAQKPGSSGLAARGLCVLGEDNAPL
5-hydroxytryptamine receptor 2A (Homo sapiens), sequence (P28223 whole entry, looked up): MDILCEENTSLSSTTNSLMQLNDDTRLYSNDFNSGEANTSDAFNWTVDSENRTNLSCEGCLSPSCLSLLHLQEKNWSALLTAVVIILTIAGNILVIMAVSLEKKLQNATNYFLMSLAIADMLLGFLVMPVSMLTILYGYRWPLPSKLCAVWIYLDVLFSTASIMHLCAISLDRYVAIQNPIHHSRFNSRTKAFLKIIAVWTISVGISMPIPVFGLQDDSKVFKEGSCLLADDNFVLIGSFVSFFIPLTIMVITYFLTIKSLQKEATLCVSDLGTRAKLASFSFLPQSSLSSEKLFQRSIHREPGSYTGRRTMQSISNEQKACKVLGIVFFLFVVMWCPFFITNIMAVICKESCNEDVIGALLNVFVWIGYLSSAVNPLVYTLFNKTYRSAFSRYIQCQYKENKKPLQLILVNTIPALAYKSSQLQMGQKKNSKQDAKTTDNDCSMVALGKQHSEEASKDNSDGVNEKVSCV
Muscarinic acetylcholine receptor M1 (Homo sapiens), sequence (P11229 whole entry, looked up): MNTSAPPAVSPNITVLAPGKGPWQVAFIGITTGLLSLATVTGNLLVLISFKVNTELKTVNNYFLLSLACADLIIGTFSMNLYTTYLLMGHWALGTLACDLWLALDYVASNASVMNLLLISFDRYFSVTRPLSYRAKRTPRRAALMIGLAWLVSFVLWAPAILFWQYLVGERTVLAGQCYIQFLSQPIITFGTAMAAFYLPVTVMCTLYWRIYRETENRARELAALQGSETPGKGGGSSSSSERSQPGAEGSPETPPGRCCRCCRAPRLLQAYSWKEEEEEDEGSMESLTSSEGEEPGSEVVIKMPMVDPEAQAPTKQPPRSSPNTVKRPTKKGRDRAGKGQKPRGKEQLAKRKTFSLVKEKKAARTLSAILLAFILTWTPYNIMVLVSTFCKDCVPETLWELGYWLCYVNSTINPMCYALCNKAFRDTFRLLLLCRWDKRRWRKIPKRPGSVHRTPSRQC

Row | Structure (SMILES) | Potency [1] | Potency [2] | Potency [3] | Potency [4] | Potency [5] | Potency [6] | Potency [7] | Potency [8] | Potency [9] | Potency [10] | Potency [11] | Potency [12] | Potency [13] | Potency [14] | Potency [15] | Potency [16] | Potency [17] | Potency [18] | Potency [19] | Potency [20]
1 | NNC(=O)CP(=O)(c1ccccc1)c1ccccc1 | inactive | inactive | inactive | inactive | inactive | inactive | inactive | inactive | inactive | inactive | inactive | inactive | inactive | inactive | – | – | – | – | – | –
2 | CCCCCCCCC(=O)OCC(C)OC(=O)CCCCCCCC (centres undefined) | inactive | inactive | inactive | – | inactive | – | inactive | inactive | inactive | inactive | – | inactive | inactive | inactive | inactive | inactive | – | – | – | –
3 | O=C(O)c1cc(Br)c(O)c(Br)c1 | inactive | inactive | inactive | inactive | – | inactive | inactive | inactive | inactive | inactive | – | inactive | inactive | inactive | – | inactive | inactive | – | – | –
4 | OC[C@H]1O[C@@H](n2cnc3c(=S)nc[nH]c32)[C@H](O)[C@@H]1O | inactive | inactive | inactive | – | inactive | inactive | inactive | inactive | inactive | inactive | inactive | inactive | inactive | – | inactive | – | inactive | – | – | –
5 | CN(C)CC[C@@H](c1ccc(Cl)cc1)c1ccccn1 | inactive | inactive | inactive | inactive | – | – | – | – | – | inactive | inactive | – | inactive | inactive | – | inactive | – | inactive | – | –
6 | CC(C)C1CCC(C(=O)N[C@H](Cc2ccccc2)C(=O)O)CC1 (some centres undefined) | inactive | inactive | inactive | – | inactive | – | – | – | – | inactive | inactive | – | inactive | inactive | inactive | inactive | inactive | – | – | –
7 | On1ccccc1=S | 270 nM (active) | inactive | inactive | – | 718 nM (active) | inactive | 21.7 µM (active) | inactive | inactive | inactive | – | inactive | inactive | inactive | inactive | – | – | – | inactive | inactive
8 | COC(OC)(C(=O)c1ccccc1)c1ccccc1 | inactive | inactive | inactive | – | – | inactive | inactive | inactive | inactive | inactive | inactive | – | inactive | inactive | inactive | inactive | inactive | – | – | –
9 | CCCCCCCCCCCC(=O)OCC(O)CO (centres undefined) | inactive | inactive | inactive | inactive | inactive | inactive | – | inactive | inactive | – | inactive | inactive | inactive | inactive | – | inactive | inactive | – | – | –
10 | CC(=O)/C(C)=C/C1C(C)=CCCC1(C)C (centres undefined) | inactive | inactive | inactive | – | inactive | – | inactive | inactive | – | inactive | inactive | inactive | – | inactive | – | inactive | – | inactive | – | inactive
11 | CCN(CCCc1ccccc1)CCCc1ccccc1 | inactive | inactive | inactive | inactive | inactive | – | inactive | – | inactive | – | – | inactive | – | – | – | – | – | inactive | – | –
12 | CC(C)c1cccc(C(C)C)c1NC(=O)NS(=O)(=O)c1cc(C(C)(C)O)co1 | inactive | inactive | inactive | – | inactive | inactive | – | inactive | inactive | inactive | inactive | inactive | – | inactive | – | inactive | – | inactive | inactive | inactive
13 | Cc1c(N)cccc1N | inactive | inactive | inactive | inactive | inactive | inactive | – | inactive | inactive | inactive | inactive | – | inactive | inactive | – | inactive | – | – | – | –
